FAS-TE inh – FAS thioesterase (human) inhibition; inhibition, % at 15 µM; actives 0.67% (n = 360,000); recombinant FAS-TE, OMFH fluorogenic substrate, fluorescence endpoint; AID 602261;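 active = compounds whose normalised, plate-corrected inhibition of enzyme fluorescence in the single-dose primary screen is 50% or more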;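 also: 0% = DMSO with enzyme and 100% = substrate without enzyme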
H9c2 protect – modulators protecting cardiomyocytes from myocardial damage; actives 0.63% (n = 360,000); H9c2 cardiomyocytes, H2O2 injury protection, ATPLite, 2 h; protection from H2O2 cell death, % at 20 µM; AID 588492;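 active = compounds giving at least 50% protection of heart cells from peroxide-induced death in the single-dose screen, raw or plate-pattern-corrected value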;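 also: 0% = DMSO wells with peroxide and 100% = DMSO wells without peroxide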
PLC-beta3 inh – blocks human PLC-beta3 enzyme activity | Q01970 | Purified PLC-beta3, fluorogenic substrate, fluorescence | inhibition, % at 12.2 µM | actives 0.18% (n = 370,000);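 also: 0% = median of compound wells on plate and 100% = full blocker control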
Target sequence (Q01970 whole entry, looked up): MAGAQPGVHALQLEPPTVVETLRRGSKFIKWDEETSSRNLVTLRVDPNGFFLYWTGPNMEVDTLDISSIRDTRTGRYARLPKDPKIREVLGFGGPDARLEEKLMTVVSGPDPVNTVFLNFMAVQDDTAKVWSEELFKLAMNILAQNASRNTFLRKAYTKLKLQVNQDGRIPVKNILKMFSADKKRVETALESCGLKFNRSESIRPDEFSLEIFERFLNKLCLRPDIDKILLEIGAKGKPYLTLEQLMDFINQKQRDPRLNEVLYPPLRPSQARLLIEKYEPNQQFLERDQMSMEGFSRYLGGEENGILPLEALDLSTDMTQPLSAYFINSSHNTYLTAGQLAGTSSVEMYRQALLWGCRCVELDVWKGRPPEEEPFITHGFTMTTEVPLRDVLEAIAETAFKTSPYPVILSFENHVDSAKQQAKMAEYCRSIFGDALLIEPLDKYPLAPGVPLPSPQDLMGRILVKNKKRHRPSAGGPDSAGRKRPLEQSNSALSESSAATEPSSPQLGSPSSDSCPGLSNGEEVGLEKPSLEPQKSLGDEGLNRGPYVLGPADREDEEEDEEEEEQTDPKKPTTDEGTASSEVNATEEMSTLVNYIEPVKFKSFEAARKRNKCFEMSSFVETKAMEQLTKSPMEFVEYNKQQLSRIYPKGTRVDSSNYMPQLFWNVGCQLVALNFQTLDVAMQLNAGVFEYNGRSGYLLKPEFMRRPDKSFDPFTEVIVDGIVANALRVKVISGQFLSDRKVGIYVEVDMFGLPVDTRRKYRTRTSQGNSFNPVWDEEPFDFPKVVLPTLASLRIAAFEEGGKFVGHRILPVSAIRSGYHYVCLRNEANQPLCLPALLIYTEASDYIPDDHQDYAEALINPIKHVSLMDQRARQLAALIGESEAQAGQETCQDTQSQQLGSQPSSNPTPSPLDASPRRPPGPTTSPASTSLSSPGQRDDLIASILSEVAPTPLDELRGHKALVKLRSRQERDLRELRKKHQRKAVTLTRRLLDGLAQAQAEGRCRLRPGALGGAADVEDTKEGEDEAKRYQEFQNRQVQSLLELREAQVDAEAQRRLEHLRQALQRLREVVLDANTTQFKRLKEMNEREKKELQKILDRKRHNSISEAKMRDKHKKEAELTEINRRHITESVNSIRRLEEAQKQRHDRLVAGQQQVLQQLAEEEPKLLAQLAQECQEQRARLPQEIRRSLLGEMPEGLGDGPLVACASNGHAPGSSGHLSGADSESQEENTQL
PLC-gamma1 inh – blocks human PLC-gamma1 enzyme activity | AID 720700 | actives 0.84% (n = 370,000) | P19174 | inhibition, % at 12.2 µM | purified PLC-gamma1, fluorogenic substrate, fluorescence; in the data active = inhibition above about 9.5%
PLCgamma1 ctr – inhibits human PLC-gamma1 in PLC-beta3 counter-screen; actives 3.1% (n = 3,300); purified PLC-gamma1, fluorogenic substrate, fluorescence; shares compounds with PLC-gamma1 inh; inhibition, % at 12.3 µM; in the data active = inhibition above about 9.5%
PLCb3 confirm – human PLC-beta3 inhibition, confirmation. shares compounds with PLC-gamma1 inh. purified PLC-beta3, fluorogenic substrate fluorescence. inhibition, % at 12.3 µM. actives 1% (n = 3,300)
Active calls of the source: *; nt = no result given. Sampled rows, rich in hits. Any-hit rate of the full collection: about 2.2%. Rule as the data show it, unless noted: active = inhibition above about 11%; inactive = the rest.

SMILES	FAS-TE inh	H9c2 protect	PLC-beta3 inh	PLC-gamma1 inh	PLCgamma1 ctr	PLCb3 confirm
CCC(=O)Nc1cc(C(=O)OCC(=O)c2ccccc2Cl)ccc1C	-3	-1	-1	13*	2	2
COc1ccccc1NC(=O)Cn1c(=O)n(C)c(=O)c2sc3c(c21)COC(C)(C)C3	-1	16	2	13*	-5	1
Cc1cn([C@H]2C[C@H](O)[C@@H](/C=C/C(=O)NCc3cccc4ccccc34)O2)c(=O)[nH]c1=O	-8	8	2	-1	nt	nt
O=C(NCC1CC1)c1csc(COCCO)n1	-6	2	13*	6	0	-7
COc1cc2c(cc1NC(=O)CSc1nnc(-c3ccccn3)n1-c1ccccc1)oc1ccccc12	nt	nt	4	0	nt	nt
O=C(c1cnc(-c2ccccc2)s1)c1ccc(Cl)cc1Cl	30	-7	2	9.7*	-2	-2
O=S(=O)(CS(=O)(=O)c1ccccc1Br)c1ccccc1Br	nt	nt	-1	22*	17*	-12
COc1cccc(/C=C2/Sc3ccc(C(=O)NC4CC4)cc3NC2=O)c1	nt	nt	-15	-10	nt	nt
Cc1cccc(NS(=O)(=O)c2ccc3c(c2)Cc2cc(S(=O)(=O)Nc4cccc(C)c4C)ccc2-3)c1C	4	-5	4	10*	-7	-2
COc1ccc(CS(=O)(=O)c2ncn[nH]2)cc1	-3	3	6	37*	20*	-3
Cc1cccnc1NC(=O)Nc1cccc(C(F)(F)F)c1	-8	-4	3	10*	-5	-5
Cc1ccc(-c2nn3c(C)nnc3c3ccccc23)cc1S(=O)(=O)NCCO	1	5	-12	-15	nt	nt
CC(C)CN(C(=O)c1cc([N+](=O)[O-])cc([N+](=O)[O-])c1)C1CCS(=O)(=O)C1 (stereo unspecified)	-5	2	-3	-1	nt	nt
COc1ccc(NC(=O)N(C)C[C@H]2Oc3c(NC(=O)NC(C)C)cccc3C(=O)N([C@H](C)CO)C[C@@H]2C)cc1	-12	-2	11*	3	-8	-2
Cc1onc(-c2c(Cl)cccc2Cl)c1C(=O)Nn1cnnc1	-8	-7	0	0	nt	nt
O=C(O)CNC(=O)C1(NC(=O)OCc2ccccc2)CCCC1	-8	4	17*	8	-3	0
Cc1cccc(C2=NN(c3ccc(Br)cc3)[C@@H](C(=O)N3CCOC3=O)[C@@H]2C)c1	39	-5	-180	-129	nt	nt
COc1ccc(/C=N/NC(=O)C(=O)N2CCN(c3ccccc3OC)CC2)cc1	-3	8	-1	12*	-5	-2
Cc1ccc(S(=O)(=O)/N=C(\N)Nc2nc(C)c3ccccc3n2)cc1	12	-9	0	4	nt	nt
Cc1cnn(Cc2ccccc2)c1N	-7	4	7	10*	-9	-4
COC(=O)[C@]12C[C@H](CC(=O)NCC34CC5CC(CC(C5)C3)C4)C(=O)N(Cc3ccccc3)C1=C[C@H](C(C)C)O[C@@H]2C1CC1	nt	nt	2	1	nt	nt
CC(C)(C)c1cc(C(=O)NNC(=O)Nc2ccccc2)n(Cc2ccccc2)n1	9	0	11	12*	17*	18*
COc1ccc(OC)c(NC(=O)COC(=O)Cc2ccc(-c3ccccc3)cc2)c1	30	-6	1	14*	-8	-6
CC[C@@]12C(=O)N(c3cccc(F)c3)C(=O)N1[C@H](c1ccc(Br)cc1)[C@@H]1C(=O)N(C(C)(C)C)C(=O)[C@@H]12	17	5	6	4	nt	nt
O=C(OCc1ccccc1C(F)(F)F)c1cc([N+](=O)[O-])ccc1N1CCOCC1	33	-6	3	10*	-1	2
N#Cc1c(-c2ccc(F)cc2)cc(-c2cccnc2)nc1N	9	-11	-29	-23	nt	nt
CC(C)NC(=O)c1cc2c(C(F)(F)F)nn(C)c2s1	-8	2	5	0	nt	nt
NCCCCC(N)c1cn([C@@H](CCC(=O)O)C(=O)N2CCNCC2)nn1 (stereo partly specified)	-10	2	13*	0	-3	0
OC(c1cccc(Cl)c1)c1nc(-c2ccc(F)c(Cl)c2)cs1 (stereo unspecified)	33	-5	-5	-2	nt	nt
O=C(NC1CCCCN(Cc2cccc(F)c2)C1=O)c1ccc2ccccc2c1 (stereo unspecified)	nt	nt	3	0	nt	nt

Screening results: PubChem BioAssay, several laboratories
